This is a sample that favours compounds with a hit; in the whole collection about 2.4% have one here.
D2 PAM-1: positively modulates the human D2 dopamine receptor allosterically. P14416. HEK293 T-REx D2, calcium flux, EC20 dopamine potentiation. potentiation, % at 10 µM. 0.34% of 340,000 active. AID 485347;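 active means potentiation over 3 SD above the plate norm, cut at about 30% in these data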; further: 0% is about no effect
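Cells plated with tetracycline inducer and held overnight at 30 C; calcium dye loaded 30–90 min at room temperature; baseline taken, compound added and read 180 s; EC20 dopamine then added and read 180 s.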
D2 antag: D2 dopamine receptor (human) antagonism | HEK293 TREx D2 cells, calcium flux, dopamine EC80 | inhibition, % at 10 µM | 2% of 340,000 active; in the data active means inhibition above about 30%; inactive means below that, where a call was filed; further: 0% is about no effect
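Read-out: kinetic calcium fluorescence (1 cycle/s) in inducible HEK293 T-REx D2 cells after an EC80 dopamine addition that followed 180 s compound preincubation. Loss of the dopamine response indicates antagonism.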
D2 ag-1: agonists of human D2 dopamine receptor; P14416; AID 485358; 0.53% of 340,000 active; HEK293 T-REx D2 cells, calcium flux agonist mode; activation, % at 2 µM;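 active means activation over 3 SD above normal in the single-dose calcium agonist read, cut at about 30% in these data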; further: 0% is about no effect
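Tetracycline-induced HEK293 Trex cells with D2 receptor force-coupled to calcium signaling, plated overnight at 30 C and loaded with no-wash calcium dye. Calcium flux read kinetically for 180 s after compound addition; responses flag agonists.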
D2 PAM-2: human D2 receptor positive allosteric modulation. P14416. DiscoveRx D2 beta-arrestin cells, luminescence, 90 min; 100% = 57 uM dopamine signal. AID 624464. 0.23% of 360,000 active. potentiation, % (concentration not given with the values); in the data active means potentiation above about 50%; inconclusive means mostly about 30% to 49%
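PathHunter D2 cells, attached overnight at 37 deg C, received compound in DMSO plus dopamine at EC20 (50 nM final) for 90 min at 37 deg C. Beta-arrestin recruitment was read as luminescence after 1 h with detection reagent at ambient temperature.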
D2 ag-2: human D2 receptor agonism in beta-arrestin assay; P14416; activation, % (concentration not given with the values); AID 624465; DiscoveRx PathHunter D2 beta-arrestin, luminescence, 90 min; 100% = 57 uM dopamine signal; 0.084% of 360,000 active; in the data active means activation above about 40%; inconclusive means between about 15% and that limit
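Agonist mode: compounds alone added to overnight-plated D2 PathHunter cells for 90 min at 37 C, with 57 uM final dopamine (EC100) defining full response. Beta-arrestin recruitment detected by chemiluminescent reagent, read after 1 h at ambient temperature.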
D3 ag: confirmation of human D3 dopamine receptor agonists, beta-arrestin | DiscoveRx D3 beta-arrestin cells, luminescence, 90 min | shares compounds with D2 ag-1 | AID 720506 | 4% of 2,300 active | Potency, µM (top dose mostly 76.9 µM), for the others: at the highest dose activation, most hits filed as activators;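 further: potency means the concentration at half of the fitted maximal effect; 100% = dopamine control response; nearly all actives have a fitted effect of over 70% in size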
Target sequence (P35462 whole entry, looked up): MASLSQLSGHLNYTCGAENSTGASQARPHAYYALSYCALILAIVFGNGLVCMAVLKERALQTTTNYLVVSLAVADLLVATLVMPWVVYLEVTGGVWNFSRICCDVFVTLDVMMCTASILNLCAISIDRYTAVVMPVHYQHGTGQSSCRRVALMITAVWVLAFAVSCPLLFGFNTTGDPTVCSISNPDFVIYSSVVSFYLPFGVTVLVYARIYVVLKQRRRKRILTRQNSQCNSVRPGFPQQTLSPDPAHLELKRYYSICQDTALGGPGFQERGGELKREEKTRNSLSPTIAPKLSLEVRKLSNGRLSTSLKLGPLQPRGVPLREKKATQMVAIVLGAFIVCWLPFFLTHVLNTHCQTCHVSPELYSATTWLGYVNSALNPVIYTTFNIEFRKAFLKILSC
D2 ag-3: activates human D2 dopamine receptor in D3 counterscreen | shares compounds with D2 ag-1 | 5.9% of 2,300 active | DiscoveRx PathHunter D2 beta-arrestin, luminescence, 90 min; response scale: percent relative to full dopamine signal | Potency, µM (series often up to 76.9 µM), for inactives: top-dose activation, usual class: activators | AID 720507; further: potency means the concentration at half of the fitted maximal effect; % of control where 0% means no effect; nearly all actives have a fitted effect of over 70% in size
* marks the source's active call; other numbers are inactive results. Unless noted, the call rests on the fitted dose curve; in most records, active means well fitted activation curve with a large enough effect; inconclusive means small, poorly fitted or top-dose-only effect; inactive means flat fitted curve, though single readings scatter.

How did O=C(COC(=O)C1CCN(c2ccc(C(F)(F)F)cn2)CC1)Nc1ccc(Cl)cn1 do in these assays?
D2 PAM-1: 2; D2 antag: 10; D2 ag-1: 1; D2 PAM-2: -4; D2 ag-2: -6

What do the screens show for `O=C(NCCN1CCCC1)c1ccc2c(c1)N(Cc1ccc(F)cc1)C(=O)c1ccccc1S2=O` (stereo unspecified)?
D2 PAM-1: 8; D2 antag: -5; D2 ag-1: 1; D2 PAM-2: -8; D2 ag-2: -1

What do the screens show for `CC(C)OCCCn1c(=O)c2ccccc2n2c(CCC(=O)N3CCN(c4ccccn4)CC3)nnc12`?
D2 PAM-1: -16; D2 antag: 25; D2 ag-1: 67*; D2 PAM-2: 1; D2 ag-2: 13; D3 ag: -2%; D2 ag-3: 4%

What do the screens show for `Cc1ccc(OCCCCN(C)Cc2ccccc2)c(Br)c1`?
D2 PAM-1: -25; D2 antag: 1; D2 ag-1: -1; D2 PAM-2: -42; D2 ag-2: -1

How did Cc1cccc(NC(=O)c2nc[nH]c2C(=O)N[C@@H](C)c2ccccc2)c1 do in these assays?
D2 PAM-1: 9; D2 antag: -4; D2 ag-1: 0; D2 PAM-2: -15; D2 ag-2: -2; D3 ag: -3%; D2 ag-3: -4%

Results for CCOC(=O)c1[nH]c(C)c(C(=O)N2CCN(c3ccccc3)CC2)c1C ?
D2 PAM-1: -5; D2 antag: 23; D2 ag-1: 31*; D2 PAM-2: -18; D2 ag-2: -3; D3 ag: 2%; D2 ag-3: 2%

What do the screens show for `COc1ccc(CSc2nc(C)cc(=O)[nH]2)cc1Br`?
D2 PAM-1: 2; D2 antag: 3; D2 ag-1: 1; D2 PAM-2: 0; D2 ag-2: -1

What do the screens show for `Cc1ccc(OCCN2CCN(C(=O)CCC(=O)Nc3nnc(C)s3)CC2)cc1`?
D2 PAM-1: 12; D2 antag: 6; D2 ag-1: 4; D2 PAM-2: -16; D2 ag-2: 1; D3 ag: inconclusive; D2 ag-3: 1%

What do the screens show for `O=C(NCC1CCCO1)/C(=C\c1cccc([N+](=O)[O-])c1)NC(=O)c1ccccc1` (stereo unspecified)?
D2 PAM-1: -2; D2 antag: 10; D2 ag-1: 0; D2 PAM-2: -3; D2 ag-2: -3; D3 ag: -10%; D2 ag-3: -5%

Results for COc1ccc(C(c2nnnn2C2CCCC2)N2CCc3ccccc3C2)cc1OC (stereo unspecified) ?
D2 PAM-1: 9; D2 antag: 26; D2 ag-1: 0; D2 PAM-2: -8; D2 ag-2: -4

Results for Cc1cc(C(C)(C)C)cc(S(=O)(=O)NCCc2ccncc2)c1C ?
D2 PAM-1: 4; D2 antag: 1; D2 ag-1: 2; D2 PAM-2: 2; D2 ag-2: 1; D3 ag: -2%; D2 ag-3: 0%

What do the screens show for `CN(C)c1ccc(NC(=O)CCN2CCN(c3ccccn3)CC2)cc1`?
D2 PAM-1: -27; D2 antag: 85*; D2 ag-1: 80*; D2 PAM-2: inconclusive; D2 ag-2: inconclusive; D3 ag: inconclusive; D2 ag-3: 0.25µM*

What do the screens show for `CCC(=O)N1CCC1(C)C(=O)Nc1ccc(OC)c(OC)c1` (stereo unspecified)?
D2 PAM-2: 0; D2 ag-2: 1

How did O=C(CN1CCN(c2ccccn2)CC1)N1CC(O)CO1 (stereo unspecified) do in these assays?
D2 PAM-1: -13; D2 antag: 12; D2 ag-1: 29; D2 PAM-2: 0; D2 ag-2: 7; D3 ag: 21%; D2 ag-3: 6%

Results for CC1CN(C2CCCCC2)C(=O)NC1=O (stereo unspecified) ?
D2 PAM-2: -2; D2 ag-2: 1

How did COc1ccc([N+](=O)[O-])cc1NC(=O)CCN1CCN(c2ccccc2)CC1 do in these assays?
D2 PAM-2: 6; D2 ag-2: 47*; D3 ag: inconclusive; D2 ag-3: inconclusive

Results for Cc1ccc2c(c1)N(C(=O)Nc1cccc3c1CCCC3)CCO2 ?
D2 PAM-1: 6; D2 ag-1: 0

Results for CCc1ccc(CN(C(=O)COc2c(C)cccc2C)C2CCS(=O)(=O)C2)cc1 (stereo unspecified) ?
D2 PAM-1: 2; D2 antag: -3; D2 ag-1: 0; D2 PAM-2: -9; D2 ag-2: 0

What do the screens show for `COc1ccc(CC(=O)Nc2ccc(F)c(F)c2F)cc1S(=O)(=O)N1CCOCC1`?
D2 PAM-1: 5; D2 antag: 6; D2 ag-1: 1; D2 PAM-2: -3; D2 ag-2: -2; D3 ag: 4%; D2 ag-3: 7%

What do the screens show for `C=CCn1c(SCn2nnc3ccccc3c2=O)nnc1-c1ccc(F)cc1`?
D2 PAM-1: 8; D2 antag: -6; D2 ag-1: 0; D2 PAM-2: -1; D2 ag-2: 2

What do the screens show for `COC(=O)c1cc2c(ccn2-c2ccc(F)cc2)n1Cc1ccc(OC)cc1`?
D2 PAM-1: 3; D2 antag: 28; D2 ag-1: 5; D2 PAM-2: -6; D2 ag-2: 4; D3 ag: -14%; D2 ag-3: inconclusive

What do the screens show for `Cc1ccc(NC(=O)c2nc[nH]c2C(=O)N2CCN(C(=O)OC(C)(C)C)CC2)cc1`?
D2 PAM-1: -12; D2 antag: 15; D2 ag-1: -1; D2 PAM-2: -7; D2 ag-2: -2; D3 ag: -7%; D2 ag-3: -2%

How did COC(=O)C1CCN(CC(=O)Nc2ccc(C(=O)Nc3ccccc3OC)cc2)CC1 do in these assays?
D2 PAM-1: -26; D2 antag: 28; D2 ag-1: 62*; D2 PAM-2: 0; D2 ag-2: inconclusive; D3 ag: 21%; D2 ag-3: inconclusive

What do the screens show for `CCOc1ccc(/C(C)=N/NC(=O)c2nnn(-c3nonc3N)c2-c2cccs2)cc1`?
D2 PAM-1: 6; D2 antag: 2; D2 ag-1: 10; D2 PAM-2: -1; D2 ag-2: -3; D3 ag: -5%; D2 ag-3: 2%

Results for CCN1C(=O)/C(=C/C=C2\N(CC)c3cc(S(=O)(=O)N(C)C)ccc3N2c2ccccc2)SC1=S ?
D2 PAM-1: 0; D2 antag: -3; D2 ag-1: 16; D2 PAM-2: -1; D2 ag-2: -4; D3 ag: -24%; D2 ag-3: -11%

Results for COc1ccc(C(=O)NCCNC(C)=O)cc1S(=O)(=O)NCc1ccc(Cl)cc1 ?
D2 PAM-1: 14; D2 antag: 0; D2 ag-1: 1; D2 PAM-2: -6; D2 ag-2: -2
